Inconclusive results are not listed. Unmarked numbers belong to inactive results. Calls of active or inactive are those of the source. The call rests on the fitted dose curve; in most records, active means well fitted inhibition curve with a large enough effect in the repeat runs; inconclusive means weak or mixed curves; inactive means no such curve, though single readings can be large or run the other way.
On the % scale 0 is the no-effect control and ±100 the full control effect; potency means the concentration at half of the fitted maximal effect.

Chain of Cytochrome P450 2C9 (Homo sapiens) (P11712 whole entry, looked up): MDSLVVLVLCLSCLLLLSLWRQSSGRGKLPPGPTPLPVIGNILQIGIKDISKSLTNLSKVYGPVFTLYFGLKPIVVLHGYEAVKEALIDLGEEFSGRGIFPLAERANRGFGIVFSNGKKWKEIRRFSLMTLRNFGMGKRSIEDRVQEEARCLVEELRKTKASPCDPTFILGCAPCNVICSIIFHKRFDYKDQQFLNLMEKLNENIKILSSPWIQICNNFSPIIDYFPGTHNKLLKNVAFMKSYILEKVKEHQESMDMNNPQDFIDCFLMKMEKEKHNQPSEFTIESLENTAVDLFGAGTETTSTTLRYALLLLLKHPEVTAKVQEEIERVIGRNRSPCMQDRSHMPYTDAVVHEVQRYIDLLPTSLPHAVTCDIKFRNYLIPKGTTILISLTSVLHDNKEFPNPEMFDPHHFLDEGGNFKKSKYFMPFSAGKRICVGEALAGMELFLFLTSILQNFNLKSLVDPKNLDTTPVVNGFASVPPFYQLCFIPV

This assay deals with Cytochrome P450 2C9 (Homo sapiens) (UniProt P11712). The experiment in a line: Cytochrome P450 family 2 subfamily C member 9 (CYP2C9) small molecule antagonists: luciferase biochemical (cell-free) qHTS assay (AID 1645842). Further: nearly all actives have a fitted effect of over 55% in size. The conditions noted are these: P450-Glo CYP2C9 enzyme assay, luciferin luminescence; series mostly up to 57.4 µM; activity change, negative = inhibition: at the top concentration. As to the method:
National Center for Advancing Translational Sciences [NCATS] Assay Overview: Cytochrome P450 (CYP) enzymes are membrane-bound hemeproteins that play a key role in metabolism of drugs and xenobiotics. Assaying the effect of chemicals on CYP isozymes is useful to minimize the adverse drug reactions and toxicities in drug development process. Chemical compounds were tested for their effect on CYP enzyme activities by using P450-Glo (TM) screening systems (Promega Corporation, Madison, WI). These systems provide a luminescent method containing proluciferin substrates and are converted to luciferin products by CYP isozymes. The luciferin products formed are detected with a luciferin detection reagent, and the amount of light produced is proportional to CYP activity. P450-Glo (TM) CYP2C9 screening system (Catalog. No. V9790) was used to detect the compounds that interfere in CYP2C9 activity.
Assay Protocol Summary: Two ul of enzyme-substrate mix supplemented with 0.4% Bovine Serum Albumin was dispensed into medium binding white/solid 1536-well plates (Greiner Bio-One North America Inc., Monroe, NC) using a Flying Reagent Dispenser (FRD, Aurora Discovery, San Diego, CA). […] The assay plates were incubated at room temperature for 10 min. Then 2 ul of NADPH regeneration solution was added to each well of the assay plates using an FRD and incubated at 37C for 1 h. The reaction was stopped by adding 4 ul of detection reagent using an FRD and after 20 min incubation at room temperature, the luminescence signal was measured using a ViewLux plate reader (Perkin Elmer, Shelton, CT). Data were expressed as relative luminescence units.
Consider `O=C(Nc1ccc(S(=O)(=O)C(F)(F)F)cc1)C1=CCN(c2ncccc2C(F)(F)F)CC1`, for which the Potency was 3.01 µM (active).

Turning to `CS(=O)(=O)N1CCC(NC(=O)c2[nH]ncc2NC(=O)c2c(Cl)cccc2Cl)CC1`, the Potency is 21.3 µM (active).

With `COc1cc(Nc2nc3ccccc3nc2NS(=O)(=O)c2ccc(NC(=O)c3ccc(OC)c(C)c3)cc2)cc(OC)c1`, the Potency is 3.79 µM (active).

`COc1ccc(CNC(=O)c2cc(-c3cncc(C)c3)ncc2-c2nccs2)nc1OC`: the Potency is 4.25 µM (active).

As for `Oc1ccc2nc(CN3CCC(Cc4ccccc4F)CC3)[nH]c2c1`, the Potency was 10.7 µM (active).

As to `Cc1ccc(NC(=O)C(=O)NC2CC(C)(C)NC(C)(C)C2)cc1`, the “activity change, negative = inhibition” value was 0.0734%.

Regarding `O=C(CCc1ccccc1)N1CCC(O)(Cn2cnc3cc(Cl)ccc3c2=O)CC1`, the Potency is 10.7 µM (active).

On to `CC(C)C(CO)Nc1nc(Nc2cc(N)cc(Cl)c2)c2ncn(C(C)C)c2n1` (stereo not given), for which the Potency is 0.536 µM (active).

In the case of `CC[C@H](CO)Nc1nc(NCc2ccc(-c3ccccn3)cc2)c2ncn(C(C)C)c2n1`, the Potency was 0.19 µM (active).

Turning to `Cc1nc2sc(C(=O)NCc3ccncc3)c(N)c2c(C)c1Cl`, the “activity change, negative = inhibition” value is 3.34%.

For `COc1cc(NC(=O)Nc2cccc(CNC(=O)O[C@H]3CCOC3)c2)ccc1-c1cnco1`, the Potency is 0.0379 µM (active).

Regarding `Cc1ccc(N)cc1O`, the Potency is 20 µM (active).

As for `Cc1cc(C)nc(NS(=O)(=O)c2ccc(NC(=S)NC(=O)COc3ccc(Br)cc3Cl)cc2)n1`, the Potency was 10.7 µM (active).

In the case of `O=S(=O)(NCC1CC1)c1ccc(Nc2nccc(N3CCCc4cc(O)ccc43)n2)cc1`, the Potency was 1.07 µM (active).

On to `CCN(Cc1cccnc1)C(=O)CN(c1ccc(OC)nc1)S(=O)(=O)c1ccccc1C`, for which the Potency is 19 µM (active).

As to `COc1cc(C(=O)NC2CCN(C)CC2)c(F)cc1Nc1ncc2c(n1)N(C1CCCC1)CC(F)(F)C(=O)N2C`, the Potency is 5.35 µM (active).

In the case of `Cc1c(C(=O)N2CCOc3ccc(-c4ccc(N)nc4)cc3C2)ccc(S(C)(=O)=O)c1F`, the “activity change, negative = inhibition” value was 1%.

On to `O=C(COc1cccc2c(=O)[nH]ccc12)c1ccccc1`, for which the Potency is 8.49 µM (active).

For `COc1cc2c(NC3CCN(CC4CCCCC4)CC3)nc(N3CCCN(C(C)C)CC3)nc2cc1OCCCN1CCCCC1`, the Potency result is “inactive”.

As to `O=C(Nc1ccc(S(=O)(=O)Nc2ccccc2Cl)c(Cl)c1)c1ccccn1`, the Potency is 0.674 µM (active).

As for `CC(C)(C)Nc1nc(Nc2ccc(C(N)=O)cc2)cc(N)c1C#N`, the Potency is 3.38 µM (active).

On to `Cc1cc2c(F)c(Oc3ncnn4cc(OCC(C)O)c(C)c34)ccc2[nH]1` (stereo not given), for which the Potency is 12 µM (active).

In the case of `CCn1c(=O)c(-c2ccn[nH]2)cc2c(C)nc(N)nc21`, the Potency was 26.8 µM (active).

In the case of `Cc1nc(NC(=O)N2CCCC2C(N)=O)sc1-c1csc(C(C)(C)C)n1` (stereo not given), the “activity change, negative = inhibition” value was 63.5%.

For `CNC(=O)c1ccccc1Nc1cc(Nc2ccc(N3CCOCC3)cc2OC)ncc1C(F)(F)F`, the Potency is 4.25 µM (active).

On to `N#Cc1c(Oc2ccc(F)c(NC(=O)Cc3cccc(C(F)(F)F)c3)c2)ccc2nc(NC(=O)C3CC3)sc12`, for which the Potency is 0.338 µM (active).

Consider `O=C(Nc1ccccc1)N1CCN(Cc2ccc3ccccc3n2)CC1`, for which the Potency is 10.7 µM (active).

Consider `O=C(c1cn(Cc2cncn2Cc2ccc(Br)cc2)cc1-c1cccc2ccccc12)N1CCOCC1`, for which the Potency is 1.69 µM (active).

In the case of `COc1cc(Br)c(Nc2nc(-c3c(C)nc4ncccn34)cs2)c(Br)c1`, the Potency was 8.49 µM (active).

For `COc1ccc(C(=O)n2c(C)c(Cc3cccc(O[C@@H](C)C(=O)O)c3)c3cc(OC(F)(F)F)ccc32)cc1`, the Potency is 19 µM (active).

With `NC(=O)Nc1cc(-c2cccc(F)c2)sc1C(=O)NC1CCCNC1` (stereo not given), the “activity change, negative = inhibition” value is -4.67%.

Regarding `CCOc1cc2ncc(C#N)c(Nc3ccc(F)c(Cl)c3)c2cc1NC(=O)/C=C/CN(C)C`, the Potency is 3.79 µM (active).

Consider `Cn1nc(C(C)(C)C)cc1C(=O)NC(Cc1cccc(Cl)c1)C(=O)NCC#N` (stereo not given), for which the Potency was 15.1 µM (active).

Turning to `COC(=O)CCSCc1ccc(-c2onc(C)c2NC(=O)OC(C)c2ccccc2Cl)cc1` (stereo not given), the Potency was 1.51 µM (active).

`CC(C)S(=O)(=O)NC[C@H](C)c1ccc(NC(=O)c2cc(F)cc(F)c2)cc1`: the Potency was 7.56 µM (active).

For `N#CC(c1ccnc(OCc2ccc(CN3CCOCC3)cc2)n1)c1nc2ccccc2s1` (stereo not given), the Potency was 10.7 µM (active).

For the compound `O=C(NCc1ccc(F)cc1)C(=O)c1c[nH]c2ccccc12`, the Potency is 1.9 µM (active).

Regarding `C[C@@H]1CCN(C(=O)N2CCCC2)C[C@@H]1N(C)c1ncnc2[nH]ccc12`, the “activity change, negative = inhibition” value is 8.71%.

`CN(c1ccccc1CNc1nc(Nc2ccc3c(c2)CC(=O)N3)ncc1C(F)(F)F)S(C)(=O)=O`: the Potency was 1.51 µM (active).

Take `CC1(C)CC(=O)C2=C(C1)NC(=S)NC2c1cccc(O)c1` (stereo not given): the Potency was 2.13 µM (active).

For the origin of these results see PubChem BioAssay (NCATS).
